# Rows were chosen to be rich in hits. Some 3.1% of all compounds tested hit in one or more screens of this group.
# DRD3 antagonist: blocks the human D3 dopamine receptor. 360,000 tested, 2.5% active. P35462. max response, negative = inhibition, %. AID 652054. D3R cells, DiscoveRx beta-arrestin luminescence, antagonist mode; active compounds read low; in the data active = max response below about -50%; inconclusive = no clear call, values can overlap the other calls
# Target sequence (P35462 whole entry, looked up): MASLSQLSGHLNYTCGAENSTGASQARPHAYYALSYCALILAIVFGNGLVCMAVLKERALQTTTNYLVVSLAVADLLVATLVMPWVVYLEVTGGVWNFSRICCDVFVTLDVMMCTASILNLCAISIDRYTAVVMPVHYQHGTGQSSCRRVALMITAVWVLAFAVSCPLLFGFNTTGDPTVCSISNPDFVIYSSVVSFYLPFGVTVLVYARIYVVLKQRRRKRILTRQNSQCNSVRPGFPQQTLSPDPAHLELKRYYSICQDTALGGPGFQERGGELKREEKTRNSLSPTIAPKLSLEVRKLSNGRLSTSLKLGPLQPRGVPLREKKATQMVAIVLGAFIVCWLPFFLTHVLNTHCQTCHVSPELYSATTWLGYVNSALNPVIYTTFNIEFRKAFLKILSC
#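 Cells plated overnight at 1500 cells/well, then exposed to library compounds with dopamine controls for 90 minutes at 37 degrees C. DiscoveRx reagent added for 30–60 minutes at room temperature; luminescence read, quantitative HTS format.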
# uPA generation: inhibitors of cell surface uPA generation; 330,000 tested, 0.31% active; Potency, µM (highest dose often 38.3 µM), usual class: inhibitors; cell surface uPA generation assay, qHTS; AID 540303; active = well fitted inhibition curve with a large enough effect; inconclusive = small, poorly fitted or top-dose-only effect; inactive = no such curve, though single readings can be large or run the other way; tested in mouse RAW 264.7 cells; also: nearly all actives have a fitted effect of over 55% in size
# DRD3 agonist: agonists of human D3 dopamine receptor | P35462 | D3R DiscoveRx beta-arrestin cells, luminescence, 90 min | max activation, % | 410,000 tested, 0.58% active; in the data active = max activation above about 30%
#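 Agonist mode: compounds and dopamine controls were applied to plated cells for 90 min at 37 degrees C after an overnight attachment at 1500 cells/well. Luminescent read-out followed 30 - 60 minutes at room temperature with DiscoveRx detection reagent.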
# RGS4 inhibitor: inhibitors of human regulator of G protein signaling 4; P49798; Transcreener GDP fluorescence polarization, RGS4-accelerated GTP hydrolysis; Potency, µM (doses to about 114 µM), most hits filed as inhibitors; 390,000 tested, 0.039% active; AID 504845; active = well fitted inhibition curve with a large enough effect; inconclusive = small, poorly fitted or top-dose-only effect; inactive = no such curve, though single readings can be large or run the other way; also: nearly all actives have a fitted effect of over 75% in size
# Target sequence (P49798 whole entry, looked up): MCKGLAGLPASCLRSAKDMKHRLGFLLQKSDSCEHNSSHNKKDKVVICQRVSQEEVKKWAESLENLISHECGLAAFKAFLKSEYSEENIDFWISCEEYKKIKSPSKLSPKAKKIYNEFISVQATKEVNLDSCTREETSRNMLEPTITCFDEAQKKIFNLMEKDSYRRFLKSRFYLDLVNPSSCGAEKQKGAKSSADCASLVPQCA
#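 MLSMR compounds (23 nl, pin-transferred) preincubated 10 min at room temperature with a 500nM (2x) first reagent, then RGS4 at 900nM (2x) plus Transcreener GDP mix added; fluorescence polarization (620/688 nm) read before and after 90 min at 30 °C.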
# Hits are given with their value; . = inactive; ? = inconclusive; / = no result given; ! = a repeat was not active; [ ] = dose if it differs, or a comment.
SMILES,DRD3 antagonist,uPA generation,DRD3 agonist,RGS4 inhibitor
COc1ccc(CCN(C)C/C=C/c2ccccc2[N+](=O)[O-])cc1OC,-60,.,.,.
CCC(C)NC(=O)Nc1ccc(Br)cc1 (configuration not stated),.,.,.,.
CCOc1ccc(OCCC(=O)N(CC)CC(=O)Nc2ccccc2OC)cc1,.,.,31,.
O=C(OCc1cn([C@@H]2CN(C(=O)C3CCCCC3)[C@@H](c3ccc(Cl)cc3)C[C@H]2O)nn1)c1ccccc1,.,/,.,/
O=C(NCc1ccc(Cl)cc1)c1cc2cccc3c2n1CCS3,/,/,.,.
Cc1cccc(Nc2nc(N)c([N+](=O)[O-])c(N3CCCC(C)C3)n2)c1 (configuration not stated),.,.,.,.
Oc1ccc2ccccc2c1/C=C/c1ccc2c(Br)cc(Br)c(O)c2n1,-104,.,.,.
CCCCNC(=O)CCn1c(=O)c2cccn2c2cccnc21,/,/,.,.
CCCCn1c(N)c(N(C)C(=O)CCCn2c(=O)oc3ccccc32)c(=O)[nH]c1=O,.,/,.,/
O=C1c2ccccc2[C@@H]2C[C@@H](O)[C@H](Nc3cccc4ccccc34)CCN12,-56,.,.,.
O=[N+]([O-])c1ccc(/C=N/NC(=S)Nc2ccc(Cl)cc2Cl)s1,-56,?,.,.
COc1cc(N2C(=O)C=CC2=O)c(OC)cc1Cl,-89,.,.,?
CCN1CCSc2ccc(C(=O)NCc3ccc(OC(C)C)cc3)cc21,-77,.,.,.
O=C(Oc1c(CN2CCOCC2)cc(Cl)c2cccnc12)c1ccc(F)cc1,-61,.,.,?
O=C(NC(=S)NC1CCCC1)c1ccccc1,.,.,.,.
CCOC(=O)c1ccccc1NC(=O)N1CCN2CCCCC2C1 (configuration not stated),/,/,.,.
Cc1cccc(C(=O)Nc2nc(-c3nnn(-c4cc(C)ccc4C)c3C)ns2)c1,/,/,.,.
CCC[N+]1(CC#CC(O)(c2ccccc2)C2CCCCC2)CCCCC1 (configuration not stated),-53.7,.,.,.
CS(=O)(=O)N1CCC(C(=O)NCCN2CCN(Cc3ccccc3)CC2)CC1,-101,.,.,.
Cc1ccc(S(=O)(=O)Nc2ccc3c(c2)nc(CCN2CCCCC2)n3C)cc1,-79,.,.,.
CCCCCc1ccc(OCCCC[n+]2ccccc2)c(CCCCC)c1,.,.,.,.
CCCc1nc(SCC(=O)c2ccc(OC)cc2)c2ccccc2n1,.,.,33,.
COc1ccc(N[C@@H]2CCN3C(=O)c4ccccc4[C@@H]3C[C@H]2O)cc1,.,.,.,.
Cc1cccc(-c2cc(C(=O)Nc3sc(C)c(C)c3C(N)=O)c3ccccc3n2)c1,.,.,.,.
CCOC(=O)c1cc(C)[nH]c(=O)c1C#N,.,.,.,.
SMILES,DRD3 antagonist,uPA generation,DRD3 agonist,RGS4 inhibitor
CCC(=O)N1CCc2cc(S(=O)(=O)NC(Cc3ccccc3)C(=O)Nc3ccc(Cl)cc3)ccc21 (configuration not stated),/,/,.,.
CCc1nc2ccc(C(=O)NCc3cc(OC)ccc3OC)cc2nc1CC,/,/,.,.
CC(=O)n1cc([C@H]2C=C(C(=O)NCc3ccccc3)O[C@@H](OCc3ccc(CO)cc3)C2)c2ccccc21,.,.,.,.
Cc1ccc2c(c1)c(=O)c1ccccc1n2CCCC(=O)Nc1c(F)cccc1F,/,/,.,.
COc1ccc(OC)c(-c2csc(NC(=O)Cc3ccccc3OC)n2)c1,-62.6,/,.,.
COc1ccc(Cl)cc1C(=O)NCCCN1CCOCC1,.,.,.,.
NC1=NC(=O)C(CC(=O)NCc2ccccc2)S1 (configuration not stated),-65,.,.,.
CCN(C(=O)c1oc2ccc(S(=O)(=O)N3CCCCCC3)cc2c1C)c1ccccc1,/,/,.,.
COc1c(Br)cc(Br)cc1C(=O)O,.,/,37,.
Cc1ccc(-n2c(SCC(=O)Nc3cccc(S(N)(=O)=O)c3)nc3ccccc32)cc1,.,.,44,.
C=CCn1cc(/C=N/Nc2nc3ccccc3[nH]2)c2ccccc21,-69.9,.,.,.
Cc1cc(C)c(C)c(OCCN2CCOCC2)c1,.,.,.,.
O=S(=O)(c1cnc2ccccc2c1)N1CCN(c2nc(-c3cccs3)nc3ccccc23)CC1,/,/,/,.
CC(=O)c1cccc(NC(=O)CCc2c(C)nc3nc(CN)nn3c2C)c1,/,/,.,.
Cc1cc(C)c(C#N)c(N2CCN(Cc3ccc4c(c3)OCO4)CC2)n1,-57,.,.,.
COc1ccc(NC(=O)CSc2ncc(-c3ccc(F)cc3)n2Cc2ccco2)cc1,.,.,.,.
CCC(=O)Nc1ccc2nc(SCCOc3ccc(C)cc3OC)sc2c1,/,/,.,.
Fc1ccc(CN2CCCCCC2)c(F)c1,.,.,.,.
COc1cc(CN2CCc3ccccc3C2)ccc1O,-90,2.8µM,.,.
COc1cc(/C=N/NC(=O)C2COc3ccccc3O2)ccc1O (configuration not stated),-56,.,.,.
C=CCn1c(N)cc(=O)nc1SCC(=O)N1CCN(c2ccc(F)cc2)CC1,-153,.,.,.
COc1ccc(CNC(=O)COc2cc3c(c4oc(=O)cc(C)c24)CCC(C)(C)O3)cc1,.,.,36,.
Cc1cccc(OCC(=O)NNC(=O)CCN2CCN(c3ccccc3)CC2)c1C,-83,.,.,.
O=C(CN1CCCCCC1)Nc1cc(C(F)(F)F)ccc1Cl,-77,.,.,.
Cc1nc(-c2ccccn2)nc(SCC(=O)c2ccc(F)cc2)c1Cl,.,.,.,.
SMILES,DRD3 antagonist,uPA generation,DRD3 agonist,RGS4 inhibitor
COC(=O)c1ccc(NC(=O)NC(C)c2c(-n3cccc3)sc(C)c2C)cc1 (configuration not stated),/,/,.,.
CCOC(=O)c1cccc(NC(=O)CC(c2ccc(F)cc2)N2Cc3ccccc3C2=O)c1 (configuration not stated),/,/,.,.
O=S(=O)(NCc1ccccc1)c1ccc(-c2cnc(C3CC3)o2)cc1,.,5.6µM,.,.
COc1cccc(Nc2nc(C(N)C3CCCCC3)cs2)n1 (configuration not stated),.,/,.,/
O=C(Cn1c(-c2cccs2)cc2ccccc21)NCCCN1CCN(c2ccc(F)cc2)CC1,/,/,.,.
COC(=O)[C@@]12C[C@@H](CC(=O)N3CCOCC3)C(=O)N(Cc3ccc4c(c3)OCO4)C1=CCC(C)(C)C2,?,/,35,/
CCc1cccc2sc(N3CCN(C(=O)c4ccc([N+](=O)[O-])o4)CC3)nc12,.,7.9µM,.,.
O=c1[nH]c(CN2CCN(C/C=C/c3ccccc3)CC2)nc2cc(Cl)ccc12,-53,/,.,.
COc1cc(-c2noc(C)c2C#Cc2ccc(N)cc2)cc(OC)c1OC,.,?,.,.
CC(=O)Nc1ccc(Nc2ncnc3c2c(-c2ccccc2)cn3-c2ccc(C)c(Cl)c2)cc1,/,/,.,.
C[C@H]1O[C@@H](O[C@H]2[C@@H](O)C[C@H](O[C@H]3[C@@H](O)C[C@H](O[C@H]4CC[C@@]5(C)[C@H](CC[C@@H]6[C@@H]5C[C@@H](O)[C@]5(C)[C@@H](C7=CC(=O)OC7)CC[C@]65O)C4)O[C@@H]3C)O[C@@H]2C)C[C@H](O)[C@@H]1O,.,.,.,1.7µM!
Cc1ccc2nc(N3CCN(Cc4nnnn4Cc4ccccc4)CC3)c(C#N)cc2c1,-74,.,.,.
O=[N+]([O-])c1cncc([N+](=O)[O-])c1Nc1cccc(O)c1,.,10µM,.,.
CN1C(C(=O)Nc2ccc(C(=O)O)cc2)=C(O)c2ccccc2S1(=O)=O,.,.,60,.

# Bioassay records from PubChem BioAssay.
